Measured values from PubChem BioAssay (EPA / NIEHS).
Activity calls are given as the source filed them. How the source made its calls: active means hit-call score of the fitted dose curve at least 0.9, where 1 is the maximum; inactive means score below 0.9.

Assays:
[1] = read-out: TIMP metallopeptidase inhibitor 2 (TIMP2), TIMP2 (gene 7077); experiment: BSK_KF3CT_TIMP2: BioMAP Diversity Plus: KF3CT Assay for TIMP metallopeptidase inhibitor 2 (TIMP2) Biomarker Activity (AID 2283071); conditions: primary human keratinocytes with fibroblasts; actives raise or lower the signal
Outline: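 ELISA readout of TIMP-2 in keratinocyte plus foreskin fibroblast co-cultures (human skin primary cells), 24 h post-dose. Gain or loss of signal fitted relative to DMSO.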

[2] = read-out: Transforming growth factor beta 1 (TGFb1), TGFB1 (gene 7040); experiment: BSK_KF3CT_TGFb1: BioMAP Diversity Plus: KF3CT Assay for Transforming growth factor beta 1 (TGFb1) Biomarker Activity (AID 2283072); conditions: primary human keratinocytes with fibroblasts; actives raise or lower the signal
Outline: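 Read-out: ELISA for TGF-b1 in keratinocyte/foreskin fibroblast human skin co-culture, 24 h after dosing; bidirectional curve fit vs DMSO baseline; gain or loss of signal scored.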

[3] = read-out: C-C motif chemokine 2 (Homo sapiens) (UniProt P13500); experiment: BSK_KF3CT_MCP1: BioMAP Diversity Plus: KF3CT Assay for Monocyte Chemoattractant Protein 1 (MCP1/CCL2) Biomarker Activity (AID 2283073); conditions: primary human keratinocytes with fibroblasts; actives raise or lower the signal
Outline: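 ELISA readout of MCP-1 after 24 h chemical dosing of a human skin primary co-culture of keratinocytes and foreskin fibroblasts. Activity was fitted in both directions against DMSO.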

[4] = read-out: Matrix Metallopeptidase 9 (MMP9), MMP9 (gene 4318); experiment: BSK_KF3CT_MMP9: BioMAP Diversity Plus: KF3CT Assay for Matrix Metallopeptidase 9 (MMP9) Biomarker Activity (AID 2283074); conditions: primary human keratinocytes with fibroblasts; actives raise or lower the signal;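 on AC50: MMP9 protein level quantified by ELISA in the co-culture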
Outline: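 ELISA read-out of MMP-9 at 24 h post-dosing in a co-culture of human skin keratinocytes and foreskin fibroblasts. Gain or loss of signal was fitted in both directions against DMSO.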

[5] = read-out: urokinase plasminogen activator (uPA), PLAU (gene 5328); experiment: BSK_KF3CT_uPA: BioMAP Diversity Plus: KF3CT Assay for urokinase plasminogen activator (uPA) Biomarker Activity (AID 2283075); conditions: primary human keratinocytes with fibroblasts; actives raise or lower the signal
Outline: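 Skin co-culture (keratinocytes + foreskin fibroblasts), human primary; 24 h post-dose; uPA by ELISA; gain/loss fit vs DMSO baseline.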

[6] = read-out: CD40, CD40 (gene 958); experiment: BSK_LPS_CD40: BioMAP Diversity Plus: LPS Assay for CD40 Biomarker Activity (AID 2283076); conditions: primary human HUVEC with PBMC; actives raise or lower the signal
Outline: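 Cells were dosed, incubated 24 h, then assayed for CD40 by ELISA. Gain or loss of signal was analysed relative to DMSO controls. The culture paired human umbilical vein endothelium with peripheral blood mononuclear cells.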

[7] = read-out: E-selectin (Homo sapiens) (UniProt P16581); experiment: BSK_LPS_Eselectin: BioMAP Diversity Plus: LPS Assay for Eselectin Biomarker Activity (AID 2283077); conditions: primary human HUVEC with PBMC; actives raise or lower the signal
Outline: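 Primary human vascular co-culture (endothelium plus PBMC) was dosed with chemical, then E-selectin quantified by ELISA at 24 h. Endpoint values derive from bidirectional curve fitting relative to DMSO.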

[8] = read-out: Interleukin-8 (IL8), CXCL8 (gene 3576); experiment: BSK_LPS_IL8: BioMAP Diversity Plus: LPS Assay for Interleukin-8 (IL8) Biomarker Activity (AID 2283078); conditions: primary human HUVEC with PBMC; actives raise or lower the signal
Outline: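 Readout is IL-8 by ELISA, taken 24 h after compounds were added to LPS-stimulated endothelial/PBMC co-cultures. Both increases and decreases relative to DMSO control were scored through bidirectional fitting.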

[9] = read-out: Interleukin-1 alpha (IL1a), IL1A (gene 3552); experiment: BSK_LPS_IL1a: BioMAP Diversity Plus: LPS Assay for Interleukin-1 alpha (IL1a) Biomarker Activity (AID 2283080); conditions: primary human HUVEC with PBMC; actives raise or lower the signal
Outline: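 ELISA read-out of IL-1 alpha from a human primary vascular co-culture (endothelium plus PBMC) under LPS, sampled 24 hours post-dosing. Activity was fitted in both directions relative to DMSO controls.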

[10] = BSK_LPS_SRB: Viability Assessment in the BioMAP Diversity Plus: LPS Assay (AID 2283079); conditions: primary human HUVEC with PBMC;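 further: total protein by sulforhodamine B absorbance as a cytotoxicity measure; measured one day after compound addition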
Outline: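 Readout is SRB absorbance at 560 nm (0.1% stain, TCA-fixed parallel cultures) as a total-protein cytotoxicity measure. Cells: primary human umbilical vein endothelium plus peripheral blood mononuclear cells, 24 h after chemical exposure; DMSO served as baseline.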

Measured: AC50

Chain of E-selectin (Homo sapiens) (P16581 whole entry, looked up): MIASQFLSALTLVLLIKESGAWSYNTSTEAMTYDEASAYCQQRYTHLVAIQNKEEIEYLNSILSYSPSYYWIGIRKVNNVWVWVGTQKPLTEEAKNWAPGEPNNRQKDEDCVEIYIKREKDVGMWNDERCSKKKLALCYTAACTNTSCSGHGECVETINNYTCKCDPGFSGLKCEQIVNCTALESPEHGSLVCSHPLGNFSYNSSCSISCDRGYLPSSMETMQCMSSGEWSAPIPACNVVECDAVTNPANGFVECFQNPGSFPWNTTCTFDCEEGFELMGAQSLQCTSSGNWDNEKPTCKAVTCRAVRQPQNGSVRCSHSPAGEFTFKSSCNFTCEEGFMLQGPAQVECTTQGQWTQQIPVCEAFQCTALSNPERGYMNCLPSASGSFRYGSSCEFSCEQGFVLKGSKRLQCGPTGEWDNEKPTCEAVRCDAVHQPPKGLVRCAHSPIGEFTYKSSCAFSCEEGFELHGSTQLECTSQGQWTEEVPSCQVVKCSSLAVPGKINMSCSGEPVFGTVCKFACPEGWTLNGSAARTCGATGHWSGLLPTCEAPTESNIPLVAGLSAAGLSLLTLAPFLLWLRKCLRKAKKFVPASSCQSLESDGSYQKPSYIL

C=C(C)[C@H]1CC=C(C)C(=O)C1
not listed: [10]
inactive: all other assays above

CCCCCCCCCCCCCCCC(=O)OC/C=C(C)/C=C/C=C(C)/C=C/C1=C(C)CCCC1(C)C
active: [2] 0.0644 µM | [4] 0.125 µM
not listed: [10]
inactive: all other assays above

Cc1cc(CCC(=O)OCCOCCOCCOC(=O)CCc2cc(C)c(O)c(C(C)(C)C)c2)cc(C(C)(C)C)c1O
not listed: [10]
inactive: all other assays above

CC(C)(N=C=O)c1cccc(C(C)(C)N=C=O)c1
inactive: all assays above

Oc1c(Cl)cc(Cl)c(Cl)c1Cc1c(O)c(Cl)cc(Cl)c1Cl
active: [1] 1.79 µM | [2] 2.81 µM | [3] 5.44 µM | [4] 0.74 µM | [5] 2.99 µM | [6] 6.43 µM | [7] 22.8 µM | [8] 15.3 µM | [10] 14.1 µM | [9] 9.2 µM

CSCCC=O
not listed: [9] | [10]
inactive: all other assays above

CCCCOC(=O)CCCCCCCC(=O)OCCCC
not listed: [10]
inactive: all other assays above

C=C(C)C(=O)OCC(CC)(COC(=O)C(=C)C)COC(=O)C(=C)C
not listed: [10]
inactive: all other assays above

C=C(C)C(=O)OCCOCCOCCOCCOC(=O)C(=C)C
not listed: [10]
inactive: all other assays above

O=C1OC2(c3ccccc31)c1ccc(O)c(Br)c1Oc1c2ccc(O)c1Br
active: [1] 20 µM | [2] 4.66 µM | [3] 20 µM | [6] 20 µM | [7] 24.5 µM | [9] 20 µM
inactive: [4] | [5] | [8]

CCCCCC(C=O)=Cc1ccccc1
active: [1] 30 µM | [3] 28.8 µM | [4] 34.5 µM | [5] 35.9 µM | [6] 33.3 µM | [7] 31.1 µM | [9] 34.3 µM
inactive: [2] | [8]

C=C(C)C(=O)OCCOCCOCCOC(=O)C(=C)C
active: [5] 3.97 µM
not listed: [10]
inactive: all other assays above

C[C@@H]1CCN(C(=O)[C@H](CCCN=C(N)N)NS(=O)(=O)c2cccc3c2NC[C@H](C)C3)[C@@H](C(=O)O)C1
not listed: [10]
inactive: all other assays above

CS(=O)(=O)c1ccc(C2=C(c3ccccc3)C(=O)OC2)cc1
not listed: [10]
inactive: all other assays above

COc1ccc(CCN2CCC(Nc3nc4ccccc4n3Cc3ccc(F)cc3)CC2)cc1
active: [4] 5 µM | [10] 5 µM
inactive: all other assays above

O=C1OC[C@H](Cc2cccc(O)c2)[C@H]1Cc1cccc(O)c1
not listed: [10]
inactive: all other assays above

CC(=O)c1c(C)c([N+](=O)[O-])c(C(C)(C)C)c([N+](=O)[O-])c1C
not listed: [10]
inactive: all other assays above

c1ccc(CCc2ccccc2)cc1
active: [1] 13.4 µM | [2] 12.8 µM | [3] 20 µM | [4] 28.5 µM | [5] 20 µM | [6] 30.9 µM | [7] 31.9 µM | [8] 20 µM | [9] 32.7 µM

Clc1cc(Cl)c(-c2c(Cl)c(Cl)cc(Cl)c2Cl)cc1Cl
active: [1] 6.63 µM | [2] 4.16 µM | [3] 10 µM | [4] 8.51 µM | [5] 10 µM | [6] 10 µM | [7] 8.81 µM | [9] 12.5 µM
inactive: [8] | [10]
